Inconclusive results are not listed. Active and inactive are the calls of the source. How the source made its calls, unless noted: active means hit-call score of the fitted dose curve at least 0.9, where 1 is the maximum; inactive means score below 0.9.
Key:
[1] = read-out: Monokine induced gamma interferon (MIG), CXCL9 (gene 4283); experiment: BSK_3C_MIG: BioMAP Diversity Plus: 3C Assay for Monokine induced gamma interferon (MIG) Biomarker Activity (AID 2283021); conditions: primary human endothelial cells (HUVEC); actives raise or lower the signal;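 on AC50: MIG protein level measured by immunoassay in the treated endothelial cultures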
In short: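 ELISA measurement of MIG in human umbilical vein endothelial cells 24 h after treatment. Cytotoxicity tracked by SRB staining in parallel cultures; gain or loss of signal fitted relative to DMSO.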

[2] = BSK_3C_SRB: Viability Assessment in the BioMAP Diversity Plus: 3C Assay (AID 2283023); conditions: primary human endothelial cells (HUVEC);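 further: fitted both ways against DMSO so a hit may be signal rise or drop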
In short: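 Cytotoxicity readout in parallel HUVEC 3C cultures: after 24 h compound exposure, cells fixed with 10% TCA, stained with 0.1% SRB and read at 560 nm. Gain or loss relative to DMSO fitted.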

[3] = read-out: Matrix Metallopeptidase 1 (MMP1), MMP1 (gene 4312); experiment: BSK_BE3C_MMP1: BioMAP Diversity Plus: BE3C Assay for Matrix Metallopeptidase 1 (MMP1) Biomarker Activity (AID 2283024); conditions: primary human bronchial epithelial cells; actives raise or lower the signal
In short: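 ELISA measurement of MMP-1 after 24 h compound exposure of primary human bronchial epithelial cells. Changes in either direction fitted relative to DMSO; parallel SRB staining checked overt cytotoxicity.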

[4] = BSK_3C_Vis: BioMAP Diversity Plus: 3C Assay for Morphology Visualization (AID 2283025); conditions: primary human endothelial cells (HUVEC);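 further: fitted both ways so gain or loss versus DMSO counts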;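 on AC50: light microscopy image of cell morphology used as background control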
In short: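 Light-microscopy visualization of HUVEC cultures at 24 h post-treatment, with DMSO as baseline for bidirectional fitting.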

[5] = read-out: Pselectin, SELP (gene 6403); experiment: BSK_4H_Pselectin: BioMAP Diversity Plus: 4H Assay for Pselectin Biomarker Activity (AID 2283026); conditions: primary human endothelial cells (HUVEC); actives raise or lower the signal
In short: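 ELISA of surface P-selectin on HUVEC, 24 h after dosing, with parallel SRB staining (0.1% after 10% TCA fixation, 560 nm) for overt cytotoxicity. Activity fitted in both directions relative to DMSO.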

[6] = BSK_4H_SRB: Viability Assessment in the BioMAP Diversity Plus: 4H Assay (AID 2283027); conditions: primary human endothelial cells (HUVEC);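 further: cells exposed to compound for 24 h before staining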;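 on AC50: curves fitted both ways versus DMSO so AC50 may be loss or gain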
In short: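 Cytotoxicity readout: sulforhodamine B (0.1%) staining of total protein after 10% TCA fixation, measured at 560 nm in human umbilical vein endothelium at 24 h. DMSO set the baseline; fitting was bidirectional.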

[7] = read-out: Thrombomodulin, THBD (gene 7056); experiment: BSK_3C_Thrombomodulin: BioMAP Diversity Plus: 3C Assay for Thrombomodulin Biomarker Activity (AID 2283029); conditions: primary human endothelial cells (HUVEC); actives raise or lower the signal
In short: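 ELISA measurement of thrombomodulin on HUVEC surface 24 h after chemical dosing; activity fitted in both directions relative to DMSO vehicle.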

[8] = read-out: Urokinase-type plasminogen activator receptor (uPAR), PLAUR (gene 5329); experiment: BSK_4H_uPAR: BioMAP Diversity Plus: 4H Assay for Urokinase-type plasminogen activator receptor (uPAR) Biomarker Activity (AID 2283030); conditions: primary human endothelial cells (HUVEC); actives raise or lower the signal
In short: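 uPAR level read by ELISA on HUVEC cultures (BioMAP 4H) 24 h post-dosing, analyzed for gain or loss relative to DMSO. Parallel SRB staining assessed overt cytotoxicity.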

[9] = biological target: human Vitamin D Receptor (VDR), VDR (gene 7421) (UniProt P11473); experiment: ATG_VDR_TRANS: Attagene TRANS-FACTORIAL HepG2 Assay for human Vitamin D Receptor (VDR) (AID 2283022; active means hit-call score of the fitted dose curve at least 0.9, where 1 is the maximum)
Chain of human Vitamin D Receptor (VDR), VDR (gene 7421) (P11473 whole entry, looked up, the tested form may be a part): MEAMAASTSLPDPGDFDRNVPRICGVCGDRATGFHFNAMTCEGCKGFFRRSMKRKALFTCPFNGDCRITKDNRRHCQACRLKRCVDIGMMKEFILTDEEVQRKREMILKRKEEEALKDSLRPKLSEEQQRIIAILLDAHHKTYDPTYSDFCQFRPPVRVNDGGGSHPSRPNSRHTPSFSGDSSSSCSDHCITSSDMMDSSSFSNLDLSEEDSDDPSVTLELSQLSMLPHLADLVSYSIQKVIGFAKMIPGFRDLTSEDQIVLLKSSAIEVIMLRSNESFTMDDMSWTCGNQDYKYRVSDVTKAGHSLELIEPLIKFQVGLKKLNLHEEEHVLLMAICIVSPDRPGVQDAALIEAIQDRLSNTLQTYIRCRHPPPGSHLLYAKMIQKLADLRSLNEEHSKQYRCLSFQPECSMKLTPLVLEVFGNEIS
In short: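 Transactivation by an exogenous VDR-Gal4 chimera in transiently transfected HepG2 cells was measured as reporter transcript level 24 hours after chemical treatment. RT-PCR products were analysed by capillary electrophoresis and fitted in the positive direction relative to DMSO.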

[10] = BSK_BE3C_SRB: Viability Assessment in the BioMAP Diversity Plus: BE3C Assay (AID 2283028); conditions: primary human bronchial epithelial cells
In short: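 Cytotoxicity read-out: SRB (0.1%) staining of TCA-fixed (10%) human lung bronchial epithelial cells, absorbance 560 nm, 24 h post-dosing. Curves fitted both directions relative to DMSO.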

CN1C(=O)CC[C@H]1c1cccnc1
outcome [1]: inactive
outcome [2]: inactive
outcome [3]: inactive
outcome [4]: inactive
outcome [5]: inactive
outcome [6]: inactive
outcome [7]: inactive
outcome [8]: inactive

Oc1ccc2ccccc2c1
outcome [1]: inactive
outcome [9]: inactive
outcome [2]: inactive
outcome [3]: inactive
outcome [4]: inactive
outcome [5]: inactive
outcome [6]: inactive
outcome [7]: inactive
outcome [8]: inactive

O=C(Nc1ccc(Cl)cc1)Nc1ccc(Cl)c(Cl)c1
outcome [1]: inactive
AC50 [2]: 2.66 µM (active)
outcome [3]: inactive
outcome [4]: inactive
AC50 [5]: 2.6 µM (active)
AC50 [6]: 2.02 µM (active)
outcome [10]: inactive
outcome [7]: inactive
AC50 [8]: 1.92 µM (active)

CCN(CC)C(=O)c1cc(S(=O)(=O)Cc2ccccc2)c(N2CCC(c3ccccc3)CC2)cc1N(CC)CCN(C)C
AC50 [1]: 29.9 µM (active)
AC50 [2]: 5.18 µM (active)
AC50 [4]: 6.48 µM (active)
AC50 [5]: 7.87 µM (active)
AC50 [6]: 19.2 µM (active)
AC50 [7]: 4.43 µM (active)
AC50 [8]: 19.8 µM (active)

CCCCCCCCN(C)CCCCCCCC
outcome [1]: inactive
outcome [9]: inactive
outcome [2]: inactive
outcome [3]: inactive
outcome [4]: inactive
outcome [5]: inactive
outcome [6]: inactive
outcome [7]: inactive
outcome [8]: inactive

CCOC(=O)O[C@H](C)OC(=O)c1ccc2c(c1)cc(C(=O)NC1CCN(C(C)C)CC1)n2Cc1cc(-c2ccc(Cl)s2)on1
AC50 [1]: 8.78 µM (active)
AC50 [2]: 5.03 µM (active)
AC50 [3]: 13.2 µM (active)
AC50 [4]: 5.3 µM (active)
AC50 [5]: 6.95 µM (active)
AC50 [6]: 5.07 µM (active)
outcome [7]: inactive
AC50 [8]: 7.66 µM (active)

CN(C)c1ccc(C(=C2C=CC(=[N+](C)C)C=C2)c2ccc(N(C)C)cc2)cc1
AC50 [1]: 9.93 µM (active)
AC50 [2]: 4.93 µM (active)
AC50 [3]: 0.938 µM (active)
AC50 [4]: 16 µM (active)
AC50 [5]: 0.613 µM (active)
AC50 [6]: 8.49 µM (active)
AC50 [7]: 3.97 µM (active)
AC50 [8]: 1.42 µM (active)

CCCC(=O)OCCC(C)C
outcome [1]: inactive
outcome [9]: inactive
outcome [2]: inactive
outcome [3]: inactive
outcome [4]: inactive
outcome [5]: inactive
outcome [6]: inactive
outcome [7]: inactive
outcome [8]: inactive

c1ccc2n[nH]nc2c1
outcome [1]: inactive
outcome [2]: inactive
outcome [3]: inactive
outcome [4]: inactive
outcome [5]: inactive
outcome [6]: inactive
outcome [10]: inactive
outcome [7]: inactive
outcome [8]: inactive

NCc1cccc(C2CCN(C(=O)c3ccc(C#Cc4ccccc4F)o3)CC2)c1
AC50 [1]: 36.2 µM (active)
outcome [9]: inactive
AC50 [2]: 11 µM (active)
AC50 [3]: 28.2 µM (active)
AC50 [4]: 13.3 µM (active)
AC50 [5]: 13.3 µM (active)
AC50 [6]: 15.1 µM (active)
AC50 [7]: 12.7 µM (active)
AC50 [8]: 23.2 µM (active)

Cc1c2ccccc2c(C)c2c1ccc1ccccc12
outcome [1]: inactive
AC50 [2]: 13.4 µM (active)
AC50 [3]: 20 µM (active)
AC50 [4]: 13.7 µM (active)
AC50 [5]: 14.7 µM (active)
AC50 [6]: 18.8 µM (active)
outcome [7]: inactive
AC50 [8]: 14 µM (active)

From PubChem BioAssay (EPA / NIEHS)
